Numbering of substitutions follows the chain as printed.
Tests used:
Assay in all cases: PBM; 200 nM protein, PBS
Details in all cases: dsDNA, one strand shown
HOXB4 [1] = target: HOXB4 (Homo sapiens, UniProt P17483 148-234)
HOXB4 [2] = target: HOXB4 (Homo sapiens, UniProt P17483 148-234, V174I)
PAX4 = target: T1, PAX4 (Homo sapiens, UniProt O43316 9-242, R200Q)
T1 sequence: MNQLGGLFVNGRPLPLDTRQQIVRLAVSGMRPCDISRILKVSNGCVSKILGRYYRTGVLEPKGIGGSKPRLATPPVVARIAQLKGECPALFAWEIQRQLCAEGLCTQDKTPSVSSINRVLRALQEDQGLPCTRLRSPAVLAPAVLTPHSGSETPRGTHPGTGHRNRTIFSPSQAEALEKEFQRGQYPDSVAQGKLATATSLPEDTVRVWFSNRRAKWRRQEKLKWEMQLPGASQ

MSX2 [3] = target: MSX2 (Homo sapiens, UniProt P35548 130-214)
MSX2 [4] = target: MSX2 (Homo sapiens, UniProt P35548 130-214, F161Y)
VAX1 [5] = target: VAX1 (Homo sapiens, UniProt Q5SQQ9 86-172, K157R)
VENTX [6] = target: T2, VENTX (Homo sapiens, UniProt O95231 78-163, R121Q)
T2 sequence: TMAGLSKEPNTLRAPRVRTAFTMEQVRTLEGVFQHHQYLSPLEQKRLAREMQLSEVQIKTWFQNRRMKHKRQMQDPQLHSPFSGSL

HOXA4 [7] = target: HOXA4 (Homo sapiens, UniProt Q00056 201-287, W262R)
ALX4 = ALX4 (Homo sapiens, UniProt Q9H161 200-286)
PRRX1 [8] = target: PRRX1 (Homo sapiens, UniProt P54821 80-166, F113S)
VENTX [9] = target: T3, VENTX (Homo sapiens, UniProt O95231 78-163, Y115F)
T3 sequence: T2 sequence with Y38F, Q44R

HOXA2 [10] = target: HOXA2 (Homo sapiens, UniProt O43364 129-215, R185T)
HOXA4 [11] = target: HOXA4 (Homo sapiens, UniProt Q00056 201-287, R217L)
HOXA2 [12] = target: HOXA2 (Homo sapiens, UniProt O43364 129-215, R185K)
HOXA4 [13] = target: HOXA4 (Homo sapiens, UniProt Q00056 201-287)
VAX1 [14] = target: VAX1 (Homo sapiens, UniProt Q5SQQ9 86-172, T142I)
HOXA4 [15] = target: HOXA4 (Homo sapiens, UniProt Q00056 201-287, W262F)
PRRX1 [16] = target: PRRX1 (Homo sapiens, UniProt P54821 80-166)
HOXB6 [17] = target: HOXB6 (Homo sapiens, UniProt P17509 132-218, K202E)
HOXB6 [18] = target: HOXB6 (Homo sapiens, UniProt P17509 132-218)
HOXB6 (Homo sapiens, UniProt P17509 132-218), sequence (P17509 132-218): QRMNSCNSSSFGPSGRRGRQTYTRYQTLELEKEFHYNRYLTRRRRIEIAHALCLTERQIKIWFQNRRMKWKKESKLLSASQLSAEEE

HOXA4 (Homo sapiens, UniProt Q00056 201-287, W262R), sequence (Q00056 201-287 W262R): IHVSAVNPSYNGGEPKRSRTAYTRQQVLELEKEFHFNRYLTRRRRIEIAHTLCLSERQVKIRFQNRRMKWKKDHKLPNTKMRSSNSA
MSX2 (Homo sapiens, UniProt P35548 130-214), sequence (P35548 130-214): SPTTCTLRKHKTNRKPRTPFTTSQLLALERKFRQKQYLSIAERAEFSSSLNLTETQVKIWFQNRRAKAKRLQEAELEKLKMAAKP
VAX1 (Homo sapiens, UniProt Q5SQQ9 86-172, K157R), sequence (Q5SQQ9 86-172 K157R): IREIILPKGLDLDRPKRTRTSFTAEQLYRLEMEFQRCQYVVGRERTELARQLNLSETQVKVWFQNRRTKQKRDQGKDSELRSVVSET
HOXB6 (Homo sapiens, UniProt P17509 132-218, K202E), sequence (P17509 132-218 K202E): as the sequence (P17509 132-218) above, with K71E counted along it
HOXB4 (Homo sapiens, UniProt P17483 148-234, V174I), sequence (P17483 148-234 V174I): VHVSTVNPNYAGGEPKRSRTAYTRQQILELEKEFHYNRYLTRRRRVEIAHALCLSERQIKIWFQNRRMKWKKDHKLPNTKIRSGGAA
PRRX1 (Homo sapiens, UniProt P54821 80-166), sequence (P54821 80-166): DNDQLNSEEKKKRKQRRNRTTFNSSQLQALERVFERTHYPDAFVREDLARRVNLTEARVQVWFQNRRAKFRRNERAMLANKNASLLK
ALX4, sequence (Q9H161 200-286): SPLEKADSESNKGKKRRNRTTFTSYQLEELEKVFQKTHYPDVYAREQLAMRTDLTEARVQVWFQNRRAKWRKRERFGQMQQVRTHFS
PRRX1 (Homo sapiens, UniProt P54821 80-166, F113S), sequence (P54821 80-166 F113S): as the sequence (P54821 80-166) above, with F34S counted along it
HOXA2 (Homo sapiens, UniProt O43364 129-215, R185K), sequence (O43364 129-215 R185K): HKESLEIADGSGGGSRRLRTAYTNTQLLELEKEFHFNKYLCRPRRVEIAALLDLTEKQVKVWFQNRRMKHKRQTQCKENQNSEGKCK
VAX1 (Homo sapiens, UniProt Q5SQQ9 86-172, T142I), sequence (Q5SQQ9 86-172 T142I): as the sequence (Q5SQQ9 86-172 K157R) above, with T57I, R72K counted along it
HOXA2 (Homo sapiens, UniProt O43364 129-215, R185T), sequence (O43364 129-215 R185T): as the sequence (O43364 129-215 R185K) above, with K57T counted along it
HOXB4 (Homo sapiens, UniProt P17483 148-234), sequence (P17483 148-234): as the sequence (P17483 148-234 V174I) above, with I27V counted along it
HOXA4 (Homo sapiens, UniProt Q00056 201-287), sequence (Q00056 201-287): as the sequence (Q00056 201-287 W262R) above, with R62W counted along it
MSX2 (Homo sapiens, UniProt P35548 130-214, F161Y), sequence (P35548 130-214 F161Y): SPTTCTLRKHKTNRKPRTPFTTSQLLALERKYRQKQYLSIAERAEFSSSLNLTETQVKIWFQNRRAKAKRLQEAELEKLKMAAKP
HOXA4 (Homo sapiens, UniProt Q00056 201-287, R217L), sequence (Q00056 201-287 R217L): as the sequence (Q00056 201-287 W262R) above, with R17L, R62W counted along it
HOXA4 (Homo sapiens, UniProt Q00056 201-287, W262F), sequence (Q00056 201-287 W262F): as the sequence (Q00056 201-287 W262R) above, with R62F counted along it

AATTAGTC was tested, and the binding signal (HOXB4 [1]) was 12.4 upbm affinity estimate (log intensity, higher = more binding, comparable within an allelic series), the binding signal (HOXB4 [2]) was 13 upbm affinity estimate (log intensity, higher = more binding, comparable within an allelic series) and the binding signal (PAX4) was 12.1 upbm affinity estimate (log intensity, higher = more binding, comparable within an allelic series). The binding signal (MSX2 [3]) was 13.5 upbm affinity estimate (log intensity, higher = more binding, comparable within an allelic series), the binding signal (MSX2 [4]) was 13 upbm affinity estimate (log intensity, higher = more binding, comparable within an allelic series) and the binding signal (VAX1 [5]) was 12.3 upbm affinity estimate (log intensity, higher = more binding, comparable within an allelic series).
With CTAATTGA the binding signal (HOXB4 [1]) was 13.3 upbm affinity estimate (log intensity, higher = more binding, comparable within an allelic series), the binding signal (VENTX [6]) was 12.1 upbm affinity estimate (log intensity, higher = more binding, comparable within an allelic series) and the binding signal (HOXA4 [7]) was 10.5 upbm affinity estimate (log intensity, higher = more binding, comparable within an allelic series). For the same sequence, the binding signal (ALX4) was 14.1 upbm affinity estimate (log intensity, higher = more binding, comparable within an allelic series), the binding signal (PRRX1 [8]) was 11.1 upbm affinity estimate (log intensity, higher = more binding, comparable within an allelic series) and the binding signal (VENTX [9]) was 11.7 upbm affinity estimate (log intensity, higher = more binding, comparable within an allelic series). The binding signal (HOXA2 [10]) was 13.3 upbm affinity estimate (log intensity, higher = more binding, comparable within an allelic series), the binding signal (HOXA4 [11]) was 12 upbm affinity estimate (log intensity, higher = more binding, comparable within an allelic series) and the binding signal (HOXB4 [2]) was 14 upbm affinity estimate (log intensity, higher = more binding, comparable within an allelic series). The binding signal (PAX4) was 11.8 upbm affinity estimate (log intensity, higher = more binding, comparable within an allelic series), the binding signal (HOXA2 [12]) was 13.4 upbm affinity estimate (log intensity, higher = more binding, comparable within an allelic series) and the binding signal (HOXA4 [13]) was 13.9 upbm affinity estimate (log intensity, higher = more binding, comparable within an allelic series). The binding signal (MSX2 [3]) was 13.9 upbm affinity estimate (log intensity, higher = more binding, comparable within an allelic series), the binding signal (MSX2 [4]) was 13.5 upbm affinity estimate (log intensity, higher = more binding, comparable within an allelic series) and the binding signal (VAX1 [14]) was 13.2 upbm affinity estimate (log intensity, higher = more binding, comparable within an allelic series). The binding signal (HOXA4 [15]) was 11.4 upbm affinity estimate (log intensity, higher = more binding, comparable within an allelic series), the binding signal (PRRX1 [16]) was 13.5 upbm affinity estimate (log intensity, higher = more binding, comparable within an allelic series) and the binding signal (VAX1 [5]) was 13.4 upbm affinity estimate (log intensity, higher = more binding, comparable within an allelic series).
With AGCAATTA the binding signal (HOXB4 [1]) was 13 upbm affinity estimate (log intensity, higher = more binding, comparable within an allelic series), the binding signal (VENTX [6]) was 12 upbm affinity estimate (log intensity, higher = more binding, comparable within an allelic series) and the binding signal (HOXA4 [7]) was 10.5 upbm affinity estimate (log intensity, higher = more binding, comparable within an allelic series). For the same sequence, the binding signal (ALX4) was 13.8 upbm affinity estimate (log intensity, higher = more binding, comparable within an allelic series), the binding signal (PRRX1 [8]) was 11.1 upbm affinity estimate (log intensity, higher = more binding, comparable within an allelic series) and the binding signal (VENTX [9]) was 11.8 upbm affinity estimate (log intensity, higher = more binding, comparable within an allelic series). For the same sequence, the binding signal (HOXB6 [17]) was 9.92 upbm affinity estimate (log intensity, higher = more binding, comparable within an allelic series), the binding signal (HOXA2 [10]) was 12.8 upbm affinity estimate (log intensity, higher = more binding, comparable within an allelic series) and the binding signal (HOXA4 [11]) was 12 upbm affinity estimate (log intensity, higher = more binding, comparable within an allelic series). The binding signal (HOXB4 [2]) was 13.7 upbm affinity estimate (log intensity, higher = more binding, comparable within an allelic series), the binding signal (HOXA2 [12]) was 13.3 upbm affinity estimate (log intensity, higher = more binding, comparable within an allelic series) and the binding signal (HOXA4 [13]) was 13.7 upbm affinity estimate (log intensity, higher = more binding, comparable within an allelic series). For the same sequence, the binding signal (MSX2 [3]) was 14.1 upbm affinity estimate (log intensity, higher = more binding, comparable within an allelic series), the binding signal (MSX2 [4]) was 13.8 upbm affinity estimate (log intensity, higher = more binding, comparable within an allelic series) and the binding signal (VAX1 [14]) was 12.8 upbm affinity estimate (log intensity, higher = more binding, comparable within an allelic series). The binding signal (HOXA4 [15]) was 11.5 upbm affinity estimate (log intensity, higher = more binding, comparable within an allelic series), the binding signal (PRRX1 [16]) was 13.3 upbm affinity estimate (log intensity, higher = more binding, comparable within an allelic series) and the binding signal (VAX1 [5]) was 12.7 upbm affinity estimate (log intensity, higher = more binding, comparable within an allelic series). The binding signal (HOXB6 [18]) was 12 upbm affinity estimate (log intensity, higher = more binding, comparable within an allelic series).
With CAATTAAG the binding signal (HOXB4 [1]) was 13 upbm affinity estimate (log intensity, higher = more binding, comparable within an allelic series), the binding signal (VENTX [6]) was 12 upbm affinity estimate (log intensity, higher = more binding, comparable within an allelic series) and the binding signal (HOXA4 [7]) was 10.6 upbm affinity estimate (log intensity, higher = more binding, comparable within an allelic series). The binding signal (ALX4) was 13.9 upbm affinity estimate (log intensity, higher = more binding, comparable within an allelic series), the binding signal (PRRX1 [8]) was 11.3 upbm affinity estimate (log intensity, higher = more binding, comparable within an allelic series) and the binding signal (VENTX [9]) was 11.6 upbm affinity estimate (log intensity, higher = more binding, comparable within an allelic series). The binding signal (HOXB6 [17]) was 9.95 upbm affinity estimate (log intensity, higher = more binding, comparable within an allelic series), the binding signal (HOXA2 [10]) was 12.9 upbm affinity estimate (log intensity, higher = more binding, comparable within an allelic series) and the binding signal (HOXA4 [11]) was 12.1 upbm affinity estimate (log intensity, higher = more binding, comparable within an allelic series). For the same sequence, the binding signal (HOXB4 [2]) was 13.7 upbm affinity estimate (log intensity, higher = more binding, comparable within an allelic series), the binding signal (PAX4) was 11.9 upbm affinity estimate (log intensity, higher = more binding, comparable within an allelic series) and the binding signal (HOXA2 [12]) was 13 upbm affinity estimate (log intensity, higher = more binding, comparable within an allelic series). For the same sequence, the binding signal (HOXA4 [13]) was 13.8 upbm affinity estimate (log intensity, higher = more binding, comparable within an allelic series), the binding signal (MSX2 [3]) was 13.9 upbm affinity estimate (log intensity, higher = more binding, comparable within an allelic series) and the binding signal (MSX2 [4]) was 13.4 upbm affinity estimate (log intensity, higher = more binding, comparable within an allelic series). The binding signal (VAX1 [14]) was 12.8 upbm affinity estimate (log intensity, higher = more binding, comparable within an allelic series), the binding signal (HOXA4 [15]) was 11.7 upbm affinity estimate (log intensity, higher = more binding, comparable within an allelic series) and the binding signal (PRRX1 [16]) was 13.3 upbm affinity estimate (log intensity, higher = more binding, comparable within an allelic series). For the same sequence, the binding signal (VAX1 [5]) was 12.5 upbm affinity estimate (log intensity, higher = more binding, comparable within an allelic series) and the binding signal (HOXB6 [18]) was 11.8 upbm affinity estimate (log intensity, higher = more binding, comparable within an allelic series).
With ATCAATTA the binding signal (HOXB4 [1]) was 13.4 upbm affinity estimate (log intensity, higher = more binding, comparable within an allelic series), the binding signal (VENTX [6]) was 12.3 upbm affinity estimate (log intensity, higher = more binding, comparable within an allelic series) and the binding signal (HOXA4 [7]) was 10.7 upbm affinity estimate (log intensity, higher = more binding, comparable within an allelic series). The binding signal (ALX4) was 14.2 upbm affinity estimate (log intensity, higher = more binding, comparable within an allelic series), the binding signal (PRRX1 [8]) was 11.4 upbm affinity estimate (log intensity, higher = more binding, comparable within an allelic series) and the binding signal (VENTX [9]) was 11.8 upbm affinity estimate (log intensity, higher = more binding, comparable within an allelic series). The binding signal (HOXB6 [17]) was 10.1 upbm affinity estimate (log intensity, higher = more binding, comparable within an allelic series), the binding signal (HOXA2 [10]) was 13.3 upbm affinity estimate (log intensity, higher = more binding, comparable within an allelic series) and the binding signal (HOXA4 [11]) was 12.6 upbm affinity estimate (log intensity, higher = more binding, comparable within an allelic series). The binding signal (HOXB4 [2]) was 14.1 upbm affinity estimate (log intensity, higher = more binding, comparable within an allelic series), the binding signal (PAX4) was 12.2 upbm affinity estimate (log intensity, higher = more binding, comparable within an allelic series) and the binding signal (HOXA2 [12]) was 13.6 upbm affinity estimate (log intensity, higher = more binding, comparable within an allelic series). The binding signal (HOXA4 [13]) was 14.1 upbm affinity estimate (log intensity, higher = more binding, comparable within an allelic series), the binding signal (MSX2 [3]) was 14 upbm affinity estimate (log intensity, higher = more binding, comparable within an allelic series) and the binding signal (MSX2 [4]) was 13.7 upbm affinity estimate (log intensity, higher = more binding, comparable within an allelic series). For the same sequence, the binding signal (VAX1 [14]) was 12.9 upbm affinity estimate (log intensity, higher = more binding, comparable within an allelic series), the binding signal (HOXA4 [15]) was 11.9 upbm affinity estimate (log intensity, higher = more binding, comparable within an allelic series) and the binding signal (PRRX1 [16]) was 13.6 upbm affinity estimate (log intensity, higher = more binding, comparable within an allelic series). For the same sequence, the binding signal (VAX1 [5]) was 13.1 upbm affinity estimate (log intensity, higher = more binding, comparable within an allelic series) and the binding signal (HOXB6 [18]) was 12.1 upbm affinity estimate (log intensity, higher = more binding, comparable within an allelic series).
